Assay results from PubChem BioAssay AID1259350 (ICCB-Longwood Screening Facility, Harvard Medical School, 2017).
This is one part of the list. Active and inactive are the calls of the source.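 How the source made its calls: active means inhibition score of 15 or more, meaning 100 minus mean polarization as percent of control over three replicates; inactive means the rest.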

molecular target: Guanine nucleotide-binding protein G(i) subunit alpha-3 (Rattus norvegicus) (UniProt P08753); test: inhibitors of GIV peptide binding to Galpha-i3, confirmation, biochemical, fluorescence polarization, FITC-GIV peptide, rat Galphai3 (AID 1259350); conditions: at 100 µM, active compounds read low;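 further: lower mP means peptide displaced from Galphai3 so more inhibition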
Sequence (P08753 whole entry, looked up): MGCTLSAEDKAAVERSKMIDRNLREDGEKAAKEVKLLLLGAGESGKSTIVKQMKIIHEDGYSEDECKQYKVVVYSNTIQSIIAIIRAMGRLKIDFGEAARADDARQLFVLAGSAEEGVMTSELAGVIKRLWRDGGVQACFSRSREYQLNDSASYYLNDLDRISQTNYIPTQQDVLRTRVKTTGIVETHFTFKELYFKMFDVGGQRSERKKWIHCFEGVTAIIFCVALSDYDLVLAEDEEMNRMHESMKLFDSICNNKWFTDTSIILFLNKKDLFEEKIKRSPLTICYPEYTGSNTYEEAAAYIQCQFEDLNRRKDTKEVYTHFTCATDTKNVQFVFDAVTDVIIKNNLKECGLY

Fluorescence polarization, inactive:
COc1ccc(Nc2cc(C(=O)NCCCN(C)c3ccccc3)c3ccccc3n2)c(OC)c1 84 mP
COC1=C(N2CCOCC2)C(=O)c2ccccc2C1=O 68 mP
O=C(O)c1c2ccccc2[nH]c2c1oc1cc(=O)ccc12 71.6 mP
CCOC(=O)c1nc2cc(C)c(C)cc2nc1NC1CCCCC1 88.9 mP
CCOc1cc(/C=C2/C(=O)N(c3nn[nH]n3)N=C2C)cc(Cl)c1OCC 69.8 mP
CC(=O)Oc1cccc2c1C(=O)C=CC2=O 73.2 mP
COc1ccccc1CNc1ncc2nc(-c3ccccc3)oc2n1 63.8 mP
Cc1nn(-c2ccccc2)c2sc(-c3noc(-c4ccccc4F)n3)cc12 78.5 mP
O=C(NN=c1c(=O)c2ccccc2c1=O)c1ccncc1 66.7 mP
CCOC(=O)C1=C(C)N(c2ccc(OC)cc2)C(=O)/C1=C\c1ccco1 77.8 mP
Cc1ccc(C(=O)N2CCc3cc(CNC(=O)c4ccc(Br)cc4)ccc32)cc1 85.2 mP
COc1ccc(N=Nc2c(-c3ccc(OC)cc3)[nH]oc2=O)cc1 72.7 mP
COc1ccccc1N1C(=O)/C(=C/c2ccc(Cl)cc2)C=C1c1ccccc1 77.8 mP
COC(=O)Cn1nc2c(-c3nc(-c4ccc(Cl)cc4)no3)cccn2c1=O 83.1 mP

Fluorescence polarization, active:
CC(=O)Nc1ccc(Nc2c3c4c(cccc4[nH]c2=O)C(=O)c2ccccc2-3)cc1 39.3 mP
Cn1cccc1/C=C1\C(=O)NC(=S)N(c2ccccc2)C1=O 51.3 mP
CC1=NOC(=O)C1C(c1cccc(Br)c1)c1c(C)[nH]n(-c2ccccc2)c1=O (centres undefined) 37.2 mP
N#CSc1cc(SC#N)c(N)nc1N 25.2 mP
O=C(O)c1cc(NS(=O)(=O)c2ccc3c(c2)CCCC3)cnc1N1CCOCC1 43 mP
Cc1ccc(N2C(=O)/C(=C/c3ccc(OCC(=O)O)c(Br)c3)C(=O)NC2=S)cc1 60.7 mP
O=C(O)CCC(C(=O)O)N1C(=O)/C(=C\c2ccco2)SC1=S (centres undefined) 41.8 mP
Cc1ccc(NC(=O)c2nc[nH]c2C(=O)N2CCCCC2)c(C(=O)c2ccccc2)c1 54.4 mP
N#CC(C#N)=C(C#N)/C=C/n1c2ccccc2c2ccccc21 50.6 mP
CCC(=O)N1CCc2cc(N3CC(C(=O)N4CCN(C(C)C)CC4)CC3=O)ccc21 (centres undefined) 64.3 mP
